Test results reported in PubChem BioAssay.
Inconclusive results are not listed. Calls of active or inactive are those of the source. Unless noted, the rule behind the calls is not given here.

Experiments:
[1] = rapamycin-like changes in RPL19A-GFP expression – cell-based, S. cerevisiae, multiplex flow cytometry, primary screen (AID 1862; in the data active = percent of DMSO control GFP below about 86%;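 note: lower values mimic rapamycin by blocking the RPL19A rise seen in DMSO cells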); details: S. cerevisiae RPL19A-GFP strain, flow cytometry fluorescence, 3 h; at 10 µM; stronger effect = lower value
[2] = TOR pathway GLN3 branch reporter MEP2-GFP changes – S. cerevisiae, multiplex flow cytometry, primary screen (AID 1867;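 active = GFP response, as percent of the DMSO control, above the screen-wide mean plus 3 SD, about 139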;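 note: median GFP channel fluorescence of barcode-gated MEP2-GFP cells measured by flow cytometry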); details: S. cerevisiae MEP2-GFP strain, 3 h, at 10 µM, stronger effect = higher value
[3] = TOR pathway RTG branch CIT2 reporter changes – S. cerevisiae, GFP fusion, multiplex flow cytometry, primary screen (AID 1870;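 active = percent response above a set limit, the screen-wide mean plus 3 SD, cut at about 130% in these data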;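 note: barcoded CIT2-GFP strain pooled with four other GFP strains with rapamycin as positive control; median GFP fluorescence per well over plate mean of DMSO wells so 100% = DMSO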); details: S. cerevisiae CIT2-GFP expression, 3 h, at 10 µM, stronger effect = higher value
[4] = TOR pathway LAP4-GFP level changes – S. cerevisiae, multiplex flow cytometry, primary screen (AID 1873;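 active = GFP signal, as percent of the solvent control, above the screen mean plus 3 SD, about 149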); details: S. cerevisiae LAP4-GFP expression, 3 h, at 10 µM, stronger effect = higher value
[5] = yeast AGP1-GFP level changes, GLN3 branch – cell-based, multiplex flow cytometry, S. cerevisiae, primary screen (AID 1887;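 active = GFP signal above the screen-wide mean plus 3 SD, that is over about 124.5% of the solvent control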;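 note: AGP1-GFP fusion strain of S. cerevisiae within a five-strain barcoded multiplex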); details: 3 h, at 10 µM, stronger effect = higher value
[6] = reduced mouse 2C T cell binding to pMHC/ICAM-1 vesicles – MLPCN validation set, flow cytometry, LFA-1/ICAM-1 modulator project, pilot screen (AID 2523;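 active = response below a set limit, under 55% cells CD8-positive and vesicle-bound, and CD8 cells' 90th-percentile brightness under 279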;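 for vesicle binding response: mean PE anti-B7-1 fluorescence of CD8+ cells relative to row control; 100% = QL9-loaded vesicles with DMSO vehicle in the same plate row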); details: 2C mouse CD8+ T cells, at 7 µM, stronger effect = lower value; double positive events: measured here: CD8+/vesicle+ event percentage
[7] = target: Integrin beta-1 (Homo sapiens) + Integrin alpha-4 (Homo sapiens) (UniProt P13612+P05556); assay: alpha4beta1 integrin LIBS antibody binding reduction – U937 cells, HUTS-21 mAb, flow cytometry, validation set, VLA-4 allosteric modulator project, pilot screen (AID 2674;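 active = inhibition above 50%, about 3 SD of the validation set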;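 note: antibody binding induced by the VLA-4 ligand LDV present at three times its Kd; 0% = LDV ligand with antibody and no compound and 100% = antibody without LDV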); details: HUTS-21 LIBS mAb binding, at 6.7 µM, stronger effect = higher value
[8] = calorie-restriction mimetic ROS inhibitors, yeast – validation compound set, pilot screen (AID 2706;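 active = superoxide response below 65% of plate, a cut near 3 SD across the whole screen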;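 note: yeast exposed to compound for one week at 30 degrees C before staining; 100% = mean of all compound wells on the same plate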); details: S. cerevisiae aging, superoxide DHE fluorescence; at 10 µM; stronger effect = lower value
[9] = target: Beta-adrenergic receptor kinase 1 (Homo sapiens) (UniProt P25098); assay: GRK2 binders displacing RNA aptamer, biochemical, validation, human GRK2, bead flow cytometry (AID 488806;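 active = aptamer binding inhibition above 30%, about 3 SD of noise from non-fluorescent compounds; inactive = inhibition at or below 30%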); details: bead-bound GRK2, FAM-aptamer displacement, at 10 µM, stronger effect = higher value
[10] = target: Beta-2 adrenergic receptor (Homo sapiens) (UniProt P07550); assay: agonist-induced loss of surface beta2AR – cell-based, FAP fluorogen, flow cytometry, validation set, pilot screen (AID 504459;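 active = percent response above 42, roughly 3 SD of non-fluorescent test compounds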;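 note: agonist-driven loss of surface beta2AR via internalization measured by FAP dye flow cytometry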); details: Am2.2-beta2AR cells, at 10 µM, stronger effect = higher value
[11] = target: AP-2 complex subunit beta (Homo sapiens) (UniProt P63010); assay: beta-arrestin/AP2 interaction blockers – biochemical, validation set, GST-AP2 beads, flow cytometry, pilot screen (AID 504541;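 active = inhibition above 54%, about 3 SD of non-fluorescent compounds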;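 note: AP2 carries R879A mutation and is captured from E. coli lysate; bead-bound FITC arrestin peptide fluorescence measuring arrestin peptide binding to AP2; 0% = DMSO wells and 100% = excess unlabeled arrestin peptide control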); details: FITC arrestin peptide, at 10 µM, stronger effect = higher value
[12] = cytosolic pH regulators acting via V-ATPase – S. cerevisiae, pHLuorin, HTS validation (AID 504600; in the data active = response above about 15%;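 note: plate controls were DMSO for no effect and reference compound for full effect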); details: V-ATPase proton transport, at 10 µM, stronger effect = higher value
[13] = tested on: anti-desmoglein-3 scFv antibody binding to human DSG3; assay: blockers of pathogenic pemphigus antibody–desmoglein-3 binding – biochemical, validation compound set, bead-based, flow cytometry, pilot screen (AID 588368;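 active = binding below the plate cutoff, the plate median minus 3 SD, with a reading above zero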;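 note: signal is the median channel fluorescence of bead-bound GFP antibody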); details: Protein G beads, DSG3-Fc, scFv-GFP binding, at 10 µM, stronger effect = lower value
[14] = tested on: Botulinum neurotoxin type F light chain protease (Clostridium botulinum); assay: Clostridium botulinum type F light chain protease inhibitors, microsphere substrate cleavage, validation (AID 588459); details: multiplex microsphere protease substrate cleavage assay, flow cytometry; at 10 µM; stronger effect = higher value
[15] = target: Botulinum neurotoxin type A (Clostridium botulinum) (UniProt P0DPI0); assay: BoNT/A light chain protease inhibitors, biochemical, multiplex microsphere flow cytometry, validation set (AID 588460); details: at 10 µM, stronger effect = higher value
[16] = target: Lethal factor (Bacillus anthracis) (UniProt P15917); assay: Bacillus anthracis lethal factor inhibition, microsphere flow cytometry protease assay, validation at 10 µM (AID 588461); details: multiplex microsphere protease cleavage assay, stronger effect = higher value
[17] = Nile Red efflux blockade in pump-expressing yeast – validation compound set, multiplex, phenotypic, pilot screen (AID 588506;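 active = efflux inhibition above 0.42, the validation set average plus 4 SD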;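 note: Nile Red retained in cells so higher fluorescence means more efflux inhibition; 0 = negative control wells and 1 = enniatin B 25 µM full block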); details: S. cerevisiae pump-expressing triplex, Nile Red efflux flow cytometry; at 10 µM; stronger effect = higher value
[18] = target: ATP-binding cassette sub-family B member 6 (Homo sapiens) (UniProt Q9NP58); assay: blockers of ABCB6-driven porphyrin uptake – K562-ABCB6 cells, flow cytometry, validation set, pilot screen (AID 588550;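 active = inhibition above the screen-wide mean plus 3 SD, about 51%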;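 note: 0% = DMSO wells and 100% = benzethonium chloride 70 µM positive control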); details: K562-ABCB6 porphyrin accumulation, 1 h, at 10 µM, stronger effect = higher value
[19] = AML differentiation inducers, ER-HoxA9 marrow cells – cell-based, GFP/MAC1 double positive, flow cytometry, validation set, primary screen (AID 588685;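 active = differentiation response of at least 50%, scaled between solvent and reference control, from cells with both markers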;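 note: compound exposure lasts four days before antibody staining and flow analysis; 0% = DMSO wells and 100% = 5 µM fulvestrant positive control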); details: stronger effect = higher value

Chain of AP-2 complex subunit beta (Homo sapiens) (P63010 whole entry, looked up, one chain of several): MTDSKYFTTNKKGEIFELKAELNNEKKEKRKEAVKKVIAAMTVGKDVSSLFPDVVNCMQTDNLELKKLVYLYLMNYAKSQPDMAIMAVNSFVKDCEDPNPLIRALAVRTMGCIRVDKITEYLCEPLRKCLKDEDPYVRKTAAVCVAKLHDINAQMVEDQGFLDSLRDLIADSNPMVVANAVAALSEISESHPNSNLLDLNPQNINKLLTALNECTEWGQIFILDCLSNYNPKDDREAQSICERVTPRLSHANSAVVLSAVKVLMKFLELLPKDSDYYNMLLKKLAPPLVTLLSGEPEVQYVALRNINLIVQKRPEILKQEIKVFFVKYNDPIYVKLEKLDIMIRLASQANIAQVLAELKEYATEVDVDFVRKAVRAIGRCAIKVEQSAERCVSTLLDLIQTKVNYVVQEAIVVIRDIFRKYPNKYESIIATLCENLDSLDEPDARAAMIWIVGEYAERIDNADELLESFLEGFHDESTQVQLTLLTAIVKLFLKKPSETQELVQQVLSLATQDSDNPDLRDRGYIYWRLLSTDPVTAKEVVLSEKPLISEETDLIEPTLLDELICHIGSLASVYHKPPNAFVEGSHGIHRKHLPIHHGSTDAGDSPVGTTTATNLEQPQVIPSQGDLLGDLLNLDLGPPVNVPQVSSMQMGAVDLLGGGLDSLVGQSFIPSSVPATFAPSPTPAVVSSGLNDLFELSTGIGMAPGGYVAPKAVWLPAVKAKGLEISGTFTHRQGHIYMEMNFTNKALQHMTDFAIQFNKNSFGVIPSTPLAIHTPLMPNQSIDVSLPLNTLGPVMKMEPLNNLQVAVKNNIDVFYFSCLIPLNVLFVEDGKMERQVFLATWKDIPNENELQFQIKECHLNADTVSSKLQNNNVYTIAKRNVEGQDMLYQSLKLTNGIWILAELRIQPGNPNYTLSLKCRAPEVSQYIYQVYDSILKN
Chain of Botulinum neurotoxin type A (Clostridium botulinum) (P0DPI0 whole entry, looked up): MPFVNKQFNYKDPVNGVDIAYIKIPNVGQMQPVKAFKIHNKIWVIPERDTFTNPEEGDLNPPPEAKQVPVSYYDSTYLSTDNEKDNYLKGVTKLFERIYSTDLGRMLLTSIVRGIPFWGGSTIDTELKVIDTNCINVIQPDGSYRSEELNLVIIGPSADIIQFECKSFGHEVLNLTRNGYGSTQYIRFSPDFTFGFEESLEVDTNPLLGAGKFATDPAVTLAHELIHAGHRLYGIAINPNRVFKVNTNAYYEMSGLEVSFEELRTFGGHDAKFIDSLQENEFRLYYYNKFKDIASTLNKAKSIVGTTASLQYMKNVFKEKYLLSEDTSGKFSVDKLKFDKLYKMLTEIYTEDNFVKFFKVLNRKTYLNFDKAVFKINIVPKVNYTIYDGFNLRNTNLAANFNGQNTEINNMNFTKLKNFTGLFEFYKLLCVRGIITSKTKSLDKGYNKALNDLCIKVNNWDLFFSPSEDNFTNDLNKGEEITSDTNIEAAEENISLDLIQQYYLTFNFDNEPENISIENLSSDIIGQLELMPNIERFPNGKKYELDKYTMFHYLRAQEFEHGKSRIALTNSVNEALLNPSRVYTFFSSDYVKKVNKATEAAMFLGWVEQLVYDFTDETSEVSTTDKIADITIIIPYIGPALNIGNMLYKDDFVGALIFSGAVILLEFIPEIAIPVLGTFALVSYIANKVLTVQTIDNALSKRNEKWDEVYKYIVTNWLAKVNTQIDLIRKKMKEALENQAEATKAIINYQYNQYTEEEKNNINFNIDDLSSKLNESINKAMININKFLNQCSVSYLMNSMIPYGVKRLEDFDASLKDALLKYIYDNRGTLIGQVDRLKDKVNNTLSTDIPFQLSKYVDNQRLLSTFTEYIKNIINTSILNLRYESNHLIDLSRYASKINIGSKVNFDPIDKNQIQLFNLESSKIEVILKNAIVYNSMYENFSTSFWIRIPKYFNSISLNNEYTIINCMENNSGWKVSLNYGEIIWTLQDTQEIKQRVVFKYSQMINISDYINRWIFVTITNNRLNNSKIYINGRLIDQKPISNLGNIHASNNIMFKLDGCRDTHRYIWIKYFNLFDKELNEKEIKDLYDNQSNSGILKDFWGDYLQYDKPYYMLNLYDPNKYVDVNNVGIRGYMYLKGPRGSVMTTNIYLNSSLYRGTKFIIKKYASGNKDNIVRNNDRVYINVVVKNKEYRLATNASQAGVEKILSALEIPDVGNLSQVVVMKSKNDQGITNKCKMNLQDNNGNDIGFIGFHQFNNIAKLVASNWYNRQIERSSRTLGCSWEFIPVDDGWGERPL
Chain of Beta-adrenergic receptor kinase 1 (Homo sapiens) (P25098 whole entry, looked up): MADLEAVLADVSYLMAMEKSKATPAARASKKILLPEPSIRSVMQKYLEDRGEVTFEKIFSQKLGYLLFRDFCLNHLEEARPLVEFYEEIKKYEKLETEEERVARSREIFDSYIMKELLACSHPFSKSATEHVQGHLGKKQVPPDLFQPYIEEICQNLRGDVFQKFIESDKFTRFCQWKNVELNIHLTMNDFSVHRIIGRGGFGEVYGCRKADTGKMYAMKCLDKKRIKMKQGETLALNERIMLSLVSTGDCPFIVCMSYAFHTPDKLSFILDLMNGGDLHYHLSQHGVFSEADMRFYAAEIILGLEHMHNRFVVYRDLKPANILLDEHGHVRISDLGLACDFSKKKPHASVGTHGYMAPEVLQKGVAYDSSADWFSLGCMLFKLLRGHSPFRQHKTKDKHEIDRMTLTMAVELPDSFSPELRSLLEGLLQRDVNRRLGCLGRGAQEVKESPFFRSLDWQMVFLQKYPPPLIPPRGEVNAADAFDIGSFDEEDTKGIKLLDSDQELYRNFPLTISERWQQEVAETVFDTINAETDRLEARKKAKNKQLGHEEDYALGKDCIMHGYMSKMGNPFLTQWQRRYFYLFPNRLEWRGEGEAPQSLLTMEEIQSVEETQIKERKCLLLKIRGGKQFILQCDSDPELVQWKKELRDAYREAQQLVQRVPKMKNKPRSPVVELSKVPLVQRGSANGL
Chain of Integrin beta-1 (Homo sapiens) + Integrin alpha-4 (Homo sapiens) (P05556 whole entry, looked up): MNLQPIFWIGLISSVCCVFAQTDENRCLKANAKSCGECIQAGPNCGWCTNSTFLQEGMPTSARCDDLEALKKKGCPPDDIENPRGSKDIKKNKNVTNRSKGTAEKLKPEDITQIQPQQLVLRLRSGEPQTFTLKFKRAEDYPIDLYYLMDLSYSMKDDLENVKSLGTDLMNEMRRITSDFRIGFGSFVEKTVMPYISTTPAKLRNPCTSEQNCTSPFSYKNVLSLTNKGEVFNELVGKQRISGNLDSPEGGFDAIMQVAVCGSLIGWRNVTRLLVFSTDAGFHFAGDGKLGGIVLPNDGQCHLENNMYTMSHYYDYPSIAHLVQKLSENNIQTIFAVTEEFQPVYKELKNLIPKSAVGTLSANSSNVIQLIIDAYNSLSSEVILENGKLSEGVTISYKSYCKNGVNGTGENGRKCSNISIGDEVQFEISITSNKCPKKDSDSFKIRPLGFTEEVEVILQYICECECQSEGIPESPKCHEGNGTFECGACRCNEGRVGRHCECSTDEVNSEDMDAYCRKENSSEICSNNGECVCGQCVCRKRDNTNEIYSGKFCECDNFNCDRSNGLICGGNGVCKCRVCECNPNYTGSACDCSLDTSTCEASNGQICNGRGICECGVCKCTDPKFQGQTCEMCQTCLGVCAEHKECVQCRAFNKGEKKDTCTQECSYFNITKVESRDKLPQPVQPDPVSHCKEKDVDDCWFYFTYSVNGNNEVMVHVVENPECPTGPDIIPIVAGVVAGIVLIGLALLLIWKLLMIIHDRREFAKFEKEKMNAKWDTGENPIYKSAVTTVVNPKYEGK
Chain of Integrin beta-1 (Homo sapiens) + Integrin alpha-4 (Homo sapiens) (P13612 whole entry, looked up): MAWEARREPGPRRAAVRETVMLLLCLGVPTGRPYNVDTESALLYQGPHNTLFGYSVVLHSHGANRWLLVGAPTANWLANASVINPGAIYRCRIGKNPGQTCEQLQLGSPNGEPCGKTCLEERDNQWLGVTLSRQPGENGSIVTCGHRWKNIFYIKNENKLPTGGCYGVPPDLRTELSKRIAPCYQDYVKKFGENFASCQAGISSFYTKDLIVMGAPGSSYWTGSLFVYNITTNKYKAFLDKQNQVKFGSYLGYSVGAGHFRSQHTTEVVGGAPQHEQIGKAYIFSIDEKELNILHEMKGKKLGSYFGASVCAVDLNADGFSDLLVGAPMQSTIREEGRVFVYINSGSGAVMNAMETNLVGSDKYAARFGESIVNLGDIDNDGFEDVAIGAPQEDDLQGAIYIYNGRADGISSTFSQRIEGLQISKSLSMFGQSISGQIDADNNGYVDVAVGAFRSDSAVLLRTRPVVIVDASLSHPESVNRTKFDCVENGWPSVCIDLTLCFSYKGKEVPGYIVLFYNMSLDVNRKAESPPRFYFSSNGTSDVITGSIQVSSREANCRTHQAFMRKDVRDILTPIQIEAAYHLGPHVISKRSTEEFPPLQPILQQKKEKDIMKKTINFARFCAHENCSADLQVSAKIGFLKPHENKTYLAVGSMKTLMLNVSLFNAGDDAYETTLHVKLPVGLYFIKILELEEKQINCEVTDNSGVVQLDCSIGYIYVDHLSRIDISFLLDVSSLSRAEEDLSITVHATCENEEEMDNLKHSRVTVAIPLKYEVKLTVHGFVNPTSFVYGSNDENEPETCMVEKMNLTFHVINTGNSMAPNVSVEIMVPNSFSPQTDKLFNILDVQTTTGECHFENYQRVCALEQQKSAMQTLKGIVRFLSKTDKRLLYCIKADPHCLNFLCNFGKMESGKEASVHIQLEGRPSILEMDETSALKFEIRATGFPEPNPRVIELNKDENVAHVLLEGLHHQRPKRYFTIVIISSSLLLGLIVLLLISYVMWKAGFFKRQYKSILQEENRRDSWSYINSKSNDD

CCCC[N+]1(C)[C@@H]2CC(OC(=O)[C@H](CO)c3ccccc3)C[C@H]1[C@@H]1O[C@@H]12 (stereo not given in full)
inactive: percent of DMSO control GFP [1] 107% | GFP response vs DMSO [2] 109% | percent response of DMSO control [3] 106% | GFP response vs DMSO [4] 112% | GFP response, % of DMSO [5] 111% | vesicle binding response [6] 150% | inhibition [7] -15.8% | superoxide response (% of plate) [8] 97.4% | aptamer binding inhibition [9] 4% | response [10] -2.08% | inhibition [11] 0.96% | response [12] -3.56% | binding (% of control) [13] 96.4% | inhibition [14] 1.1% | inhibition [15] 0.2% | inhibition [16] -5.3% | efflux inhibition (fraction of control) [17] 0.3 | inhibition [18] 28% | differentiation response [19] 13%
59.9%: double positive events [6]

COc1ccc(-c2nc3ccccc3c(=O)o2)cc1
inactive: percent of DMSO control GFP [1] 103% | GFP response vs DMSO [2] 95.2% | percent response of DMSO control [3] 92% | GFP response vs DMSO [4] 106% | GFP response, % of DMSO [5] 87.9% | vesicle binding response [6] 308% | inhibition [7] -19.5% | superoxide response (% of plate) [8] 99.5% | aptamer binding inhibition [9] 1% | response [10] 12.6% | inhibition [11] -5.48% | response [12] -0.56% | binding (% of control) [13] 102% | inhibition [14] 1.8% | inhibition [15] 1.3% | inhibition [16] 0.8% | efflux inhibition (fraction of control) [17] 0.22 | inhibition [18] -2% | differentiation response [19] 2.4%
78.9%: double positive events [6]

CN1C(=O)N(C)C(=O)C2(Cc3ccccc3N3CCOCC32)C1=O (stereo not given)
64.2%: double positive events [6]
inactive: percent of DMSO control GFP [1] 101% | GFP response vs DMSO [2] 103% | percent response of DMSO control [3] 102% | GFP response vs DMSO [4] 93.7% | GFP response, % of DMSO [5] 99.9% | vesicle binding response [6] 3430% | inhibition [7] 8.28% | superoxide response (% of plate) [8] 109% | aptamer binding inhibition [9] 0% | response [10] 4.14% | inhibition [11] -5.91% | response [12] 0.7% | binding (% of control) [13] 102% | inhibition [14] 5% | inhibition [15] 0.6% | inhibition [16] 1.1% | inhibition [18] 5% | differentiation response [19] 0%
active: efflux inhibition (fraction of control) [17] 0.62

COc1cccc(Oc2c(C)oc3cc(OC(=O)N(C)C)ccc3c2=O)c1
inactive: percent of DMSO control GFP [1] 102% | GFP response vs DMSO [2] 102% | percent response of DMSO control [3] 107% | GFP response vs DMSO [4] 99.1% | GFP response, % of DMSO [5] 99.4% | vesicle binding response [6] 148% | inhibition [7] 5.61% | superoxide response (% of plate) [8] 110% | aptamer binding inhibition [9] 0% | response [10] -2.34% | inhibition [11] 8.84% | response [12] -4.25% | binding (% of control) [13] 101% | inhibition [14] -1.7% | inhibition [15] -0.4% | inhibition [16] -1.2% | efflux inhibition (fraction of control) [17] -0.02 | inhibition [18] 23% | differentiation response [19] -3.11%
60.2%: double positive events [6]

[N-]=[N+]=CC(=O)OC[C@H](N)C(=O)O
64.4%: double positive events [6]
inactive: percent of DMSO control GFP [1] 102% | GFP response vs DMSO [2] 102% | percent response of DMSO control [3] 100% | GFP response vs DMSO [4] 109% | GFP response, % of DMSO [5] 110% | vesicle binding response [6] 133% | inhibition [7] 12.5% | superoxide response (% of plate) [8] 97.4% | aptamer binding inhibition [9] 5% | response [10] -13% | inhibition [11] 4.06% | response [12] 2.12% | binding (% of control) [13] 92.8% | inhibition [14] 2.7% | inhibition [15] 1.2% | inhibition [16] 2.3% | efflux inhibition (fraction of control) [17] -0.13 | inhibition [18] 5% | differentiation response [19] 0.92%

CC(C)[N+](C)(CCC(C(N)=O)(c1ccccc1)c1ccccc1)C(C)C
61.6%: double positive events [6]
inactive: percent of DMSO control GFP [1] 105% | GFP response vs DMSO [2] 107% | percent response of DMSO control [3] 107% | GFP response vs DMSO [4] 99.1% | GFP response, % of DMSO [5] 106% | vesicle binding response [6] 144% | inhibition [7] 5.61% | superoxide response (% of plate) [8] 110% | aptamer binding inhibition [9] 2% | response [10] 9.5% | inhibition [11] -5.08% | response [12] 0.78% | binding (% of control) [13] 101% | inhibition [14] -5% | inhibition [15] -2.6% | inhibition [16] -9.4% | efflux inhibition (fraction of control) [17] -0.61 | inhibition [18] 21% | differentiation response [19] -8.96%

c1ccc2c(c1)Nc1ccccc1S2
inactive: percent of DMSO control GFP [1] 92.8% | GFP response vs DMSO [2] 139% | percent response of DMSO control [3] 95.2% | GFP response vs DMSO [4] 81.4% | GFP response, % of DMSO [5] 84.7% | vesicle binding response [6] 121% | inhibition [7] 12.3% | superoxide response (% of plate) [8] 81.7% | aptamer binding inhibition [9] 2% | response [10] 1.66% | inhibition [11] 9.01% | response [12] -2.45% | binding (% of control) [13] 100% | inhibition [14] -1.5% | inhibition [15] 0.5% | inhibition [16] -2.6% | efflux inhibition (fraction of control) [17] 0.27 | inhibition [18] 9% | differentiation response [19] 1.64%
61.9%: double positive events [6]

CC(C)NC(C)C(=O)c1ccc2ccccc2c1 (stereo not given)
active: inhibition [18] 106% | differentiation response [19] 108%
inactive: percent of DMSO control GFP [1] 104% | GFP response vs DMSO [2] 99.6% | percent response of DMSO control [3] 98.6% | GFP response vs DMSO [4] 113% | GFP response, % of DMSO [5] 107% | vesicle binding response [6] 278% | inhibition [7] -0.43% | superoxide response (% of plate) [8] 121% | aptamer binding inhibition [9] 1% | response [10] 14.8% | inhibition [11] -7.53% | response [12] 3.67% | binding (% of control) [13] 98.4% | inhibition [14] 1.8% | inhibition [15] 2% | inhibition [16] 1.1% | efflux inhibition (fraction of control) [17] -0.28
63.7%: double positive events [6]
